{"source": "paper PMC11006913", "test_in_all_cases": "PBM; 200 nM protein, PBS", "settings_in_all_cases": "dsDNA, one strand shown", "key": {"NKX2-5 [1]": {"target": "NKX2-5 (Homo sapiens, UniProt P52952 125-210, R139K)", "sequence (P52952 125-210 R139K)": "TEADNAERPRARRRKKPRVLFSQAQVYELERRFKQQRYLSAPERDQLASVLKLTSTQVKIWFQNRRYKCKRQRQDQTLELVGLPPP"}, "NKX2-4 [2]": {"target": "T1, NKX2-4 (Homo sapiens, UniProt Q9H2Z4 175-261, P217L)", "T1 sequence": "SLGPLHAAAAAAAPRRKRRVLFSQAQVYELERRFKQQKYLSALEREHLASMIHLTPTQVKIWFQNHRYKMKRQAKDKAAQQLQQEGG"}, "NKX2-4 [3]": {"target": "T2, NKX2-4 (Homo sapiens, UniProt Q9H2Z4 175-261, T231S)", "T2 sequence": "T1 sequence with L43P, T57S"}, "NKX2-4 [4]": {"target": "T3, NKX2-4 (Homo sapiens, UniProt Q9H2Z4 175-261)", "T3 sequence": "T1 sequence with L43P"}, "NKX2-4 [5]": {"target": "T4, NKX2-4 (Homo sapiens, UniProt Q9H2Z4 175-261, R246Q)", "T4 sequence": "T1 sequence with L43P, R72Q"}, "NKX2-5 [6]": {"target": "NKX2-5 (Homo sapiens, UniProt P52952 125-210)", "sequence (P52952 125-210)": "as the sequence (P52952 125-210 R139K) above, with K15R counted along it"}, "NKX2-6 [7]": {"target": "T5, NKX2-6 (Homo sapiens, UniProt A6NCS4 118-204, R150C)", "T5 sequence": "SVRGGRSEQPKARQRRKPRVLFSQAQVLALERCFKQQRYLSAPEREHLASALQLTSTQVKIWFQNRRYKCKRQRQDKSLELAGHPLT"}, "NKX2-6 [8]": {"target": "T6, NKX2-6 (Homo sapiens, UniProt A6NCS4 118-204)", "T6 sequence": "T5 sequence with C33R"}, "NKX2-6 [9]": {"target": "T7, NKX2-6 (Homo sapiens, UniProt A6NCS4 118-204, F151L)", "T7 sequence": "T5 sequence with C33R, F34L"}, "VENTX [10]": {"target": "T8, VENTX (Homo sapiens, UniProt O95231 78-163, R121Q)", "T8 sequence": "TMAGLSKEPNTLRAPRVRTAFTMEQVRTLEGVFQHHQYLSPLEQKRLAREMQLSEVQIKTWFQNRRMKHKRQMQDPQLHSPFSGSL"}, "VENTX [11]": {"target": "T9, VENTX (Homo sapiens, UniProt O95231 78-163)", "T9 sequence": "T8 sequence with Q44R"}, "VENTX [12]": {"target": "T10, VENTX (Homo sapiens, UniProt O95231 78-163, Y115F)", "T10 sequence": "T8 sequence with Y38F, Q44R"}}, "note": "Where a chain is given by its changes, count along the chain named."}
{"sequence": "CACTCGAA", "values": [{"measurement": "binding signal", "setting": "NKX2-5 [1]", "value": "12 upbm affinity estimate (log intensity, higher = more binding, comparable within an allelic series)"}, {"measurement": "binding signal", "setting": "NKX2-4 [2]", "value": "12.5 upbm affinity estimate (log intensity, higher = more binding, comparable within an allelic series)"}, {"measurement": "binding signal", "setting": "NKX2-4 [3]", "value": "13 upbm affinity estimate (log intensity, higher = more binding, comparable within an allelic series)"}, {"measurement": "binding signal", "setting": "NKX2-4 [4]", "value": "12.5 upbm affinity estimate (log intensity, higher = more binding, comparable within an allelic series)"}, {"measurement": "binding signal", "setting": "NKX2-4 [5]", "value": "13.1 upbm affinity estimate (log intensity, higher = more binding, comparable within an allelic series)"}, {"measurement": "binding signal", "setting": "NKX2-5 [6]", "value": "11.9 upbm affinity estimate (log intensity, higher = more binding, comparable within an allelic series)"}]}
{"sequence": "ACACTTGA", "values": [{"measurement": "binding signal", "setting": "NKX2-5 [1]", "value": "13 upbm affinity estimate (log intensity, higher = more binding, comparable within an allelic series)"}, {"measurement": "binding signal", "setting": "NKX2-4 [2]", "value": "12.7 upbm affinity estimate (log intensity, higher = more binding, comparable within an allelic series)"}, {"measurement": "binding signal", "setting": "NKX2-4 [3]", "value": "13.2 upbm affinity estimate (log intensity, higher = more binding, comparable within an allelic series)"}, {"measurement": "binding signal", "setting": "NKX2-4 [4]", "value": "12.6 upbm affinity estimate (log intensity, higher = more binding, comparable within an allelic series)"}, {"measurement": "binding signal", "setting": "NKX2-6 [7]", "value": "12 upbm affinity estimate (log intensity, higher = more binding, comparable within an allelic series)"}, {"measurement": "binding signal", "setting": "NKX2-6 [8]", "value": "13.9 upbm affinity estimate (log intensity, higher = more binding, comparable within an allelic series)"}, {"measurement": "binding signal", "setting": "NKX2-4 [5]", "value": "13.4 upbm affinity estimate (log intensity, higher = more binding, comparable within an allelic series)"}, {"measurement": "binding signal", "setting": "NKX2-6 [9]", "value": "11.4 upbm affinity estimate (log intensity, higher = more binding, comparable within an allelic series)"}, {"measurement": "binding signal", "setting": "NKX2-5 [6]", "value": "12.9 upbm affinity estimate (log intensity, higher = more binding, comparable within an allelic series)"}]}
{"sequence": "CCTCTTAA", "values": [{"measurement": "binding signal", "setting": "NKX2-5 [1]", "value": "12.3 upbm affinity estimate (log intensity, higher = more binding, comparable within an allelic series)"}, {"measurement": "binding signal", "setting": "NKX2-4 [2]", "value": "12.4 upbm affinity estimate (log intensity, higher = more binding, comparable within an allelic series)"}, {"measurement": "binding signal", "setting": "NKX2-4 [3]", "value": "12.7 upbm affinity estimate (log intensity, higher = more binding, comparable within an allelic series)"}, {"measurement": "binding signal", "setting": "NKX2-4 [4]", "value": "12.3 upbm affinity estimate (log intensity, higher = more binding, comparable within an allelic series)"}, {"measurement": "binding signal", "setting": "NKX2-6 [8]", "value": "13.4 upbm affinity estimate (log intensity, higher = more binding, comparable within an allelic series)"}, {"measurement": "binding signal", "setting": "NKX2-4 [5]", "value": "12.9 upbm affinity estimate (log intensity, higher = more binding, comparable within an allelic series)"}, {"measurement": "binding signal", "setting": "NKX2-6 [9]", "value": "10.5 upbm affinity estimate (log intensity, higher = more binding, comparable within an allelic series)"}, {"measurement": "binding signal", "setting": "NKX2-5 [6]", "value": "12.3 upbm affinity estimate (log intensity, higher = more binding, comparable within an allelic series)"}]}
{"sequence": "CTCTTAAG", "values": [{"measurement": "binding signal", "setting": "NKX2-5 [1]", "value": "12.3 upbm affinity estimate (log intensity, higher = more binding, comparable within an allelic series)"}, {"measurement": "binding signal", "setting": "NKX2-4 [2]", "value": "12.5 upbm affinity estimate (log intensity, higher = more binding, comparable within an allelic series)"}, {"measurement": "binding signal", "setting": "NKX2-4 [3]", "value": "12.7 upbm affinity estimate (log intensity, higher = more binding, comparable within an allelic series)"}, {"measurement": "binding signal", "setting": "NKX2-4 [4]", "value": "12.3 upbm affinity estimate (log intensity, higher = more binding, comparable within an allelic series)"}, {"measurement": "binding signal", "setting": "NKX2-6 [8]", "value": "13.5 upbm affinity estimate (log intensity, higher = more binding, comparable within an allelic series)"}, {"measurement": "binding signal", "setting": "NKX2-4 [5]", "value": "12.9 upbm affinity estimate (log intensity, higher = more binding, comparable within an allelic series)"}, {"measurement": "binding signal", "setting": "NKX2-6 [9]", "value": "10.6 upbm affinity estimate (log intensity, higher = more binding, comparable within an allelic series)"}, {"measurement": "binding signal", "setting": "NKX2-5 [6]", "value": "12.3 upbm affinity estimate (log intensity, higher = more binding, comparable within an allelic series)"}]}
{"sequence": "ATAATGGG", "values": [{"measurement": "binding signal", "setting": "NKX2-5 [1]", "value": "10.9 upbm affinity estimate (log intensity, higher = more binding, comparable within an allelic series)"}, {"measurement": "binding signal", "setting": "VENTX [10]", "value": "11.4 upbm affinity estimate (log intensity, higher = more binding, comparable within an allelic series)"}, {"measurement": "binding signal", "setting": "VENTX [11]", "value": "12.4 upbm affinity estimate (log intensity, higher = more binding, comparable within an allelic series)"}, {"measurement": "binding signal", "setting": "VENTX [12]", "value": "11.4 upbm affinity estimate (log intensity, higher = more binding, comparable within an allelic series)"}, {"measurement": "binding signal", "setting": "NKX2-5 [6]", "value": "11 upbm affinity estimate (log intensity, higher = more binding, comparable within an allelic series)"}]}
{"sequence": "TACTTGAA", "values": [{"measurement": "binding signal", "setting": "NKX2-5 [1]", "value": "12.6 upbm affinity estimate (log intensity, higher = more binding, comparable within an allelic series)"}, {"measurement": "binding signal", "setting": "NKX2-4 [2]", "value": "12.7 upbm affinity estimate (log intensity, higher = more binding, comparable within an allelic series)"}, {"measurement": "binding signal", "setting": "NKX2-4 [3]", "value": "13.2 upbm affinity estimate (log intensity, higher = more binding, comparable within an allelic series)"}, {"measurement": "binding signal", "setting": "NKX2-4 [4]", "value": "12.6 upbm affinity estimate (log intensity, higher = more binding, comparable within an allelic series)"}, {"measurement": "binding signal", "setting": "NKX2-6 [7]", "value": "11.6 upbm affinity estimate (log intensity, higher = more binding, comparable within an allelic series)"}, {"measurement": "binding signal", "setting": "NKX2-6 [8]", "value": "13.4 upbm affinity estimate (log intensity, higher = more binding, comparable within an allelic series)"}, {"measurement": "binding signal", "setting": "NKX2-4 [5]", "value": "13.3 upbm affinity estimate (log intensity, higher = more binding, comparable within an allelic series)"}, {"measurement": "binding signal", "setting": "NKX2-6 [9]", "value": "10.8 upbm affinity estimate (log intensity, higher = more binding, comparable within an allelic series)"}, {"measurement": "binding signal", "setting": "NKX2-5 [6]", "value": "12.5 upbm affinity estimate (log intensity, higher = more binding, comparable within an allelic series)"}]}
{"sequence": "CCACTCGA", "values": [{"measurement": "binding signal", "setting": "NKX2-5 [1]", "value": "12.5 upbm affinity estimate (log intensity, higher = more binding, comparable within an allelic series)"}, {"measurement": "binding signal", "setting": "NKX2-4 [2]", "value": "12.6 upbm affinity estimate (log intensity, higher = more binding, comparable within an allelic series)"}, {"measurement": "binding signal", "setting": "NKX2-4 [3]", "value": "13.1 upbm affinity estimate (log intensity, higher = more binding, comparable within an allelic series)"}, {"measurement": "binding signal", "setting": "NKX2-4 [4]", "value": "12.4 upbm affinity estimate (log intensity, higher = more binding, comparable within an allelic series)"}, {"measurement": "binding signal", "setting": "NKX2-6 [7]", "value": "11.6 upbm affinity estimate (log intensity, higher = more binding, comparable within an allelic series)"}, {"measurement": "binding signal", "setting": "NKX2-4 [5]", "value": "13.1 upbm affinity estimate (log intensity, higher = more binding, comparable within an allelic series)"}, {"measurement": "binding signal", "setting": "NKX2-5 [6]", "value": "12.2 upbm affinity estimate (log intensity, higher = more binding, comparable within an allelic series)"}]}
{"sequence": "TACCGGTA", "values": [{"measurement": "binding signal", "setting": "NKX2-5 [1]", "value": "8.84 upbm affinity estimate (log intensity, higher = more binding, comparable within an allelic series)"}, {"measurement": "binding signal", "setting": "NKX2-4 [2]", "value": "9.99 upbm affinity estimate (log intensity, higher = more binding, comparable within an allelic series)"}, {"measurement": "binding signal", "setting": "NKX2-4 [3]", "value": "10.1 upbm affinity estimate (log intensity, higher = more binding, comparable within an allelic series)"}, {"measurement": "binding signal", "setting": "NKX2-4 [4]", "value": "9.94 upbm affinity estimate (log intensity, higher = more binding, comparable within an allelic series)"}, {"measurement": "binding signal", "setting": "NKX2-4 [5]", "value": "10.1 upbm affinity estimate (log intensity, higher = more binding, comparable within an allelic series)"}, {"measurement": "binding signal", "setting": "NKX2-5 [6]", "value": "8.86 upbm affinity estimate (log intensity, higher = more binding, comparable within an allelic series)"}]}
{"sequence": "CCTGGGCC", "values": [{"measurement": "binding signal", "setting": "NKX2-5 [1]", "value": "8.72 upbm affinity estimate (log intensity, higher = more binding, comparable within an allelic series)"}, {"measurement": "binding signal", "setting": "VENTX [10]", "value": "7.97 upbm affinity estimate (log intensity, higher = more binding, comparable within an allelic series)"}, {"measurement": "binding signal", "setting": "VENTX [11]", "value": "8.01 upbm affinity estimate (log intensity, higher = more binding, comparable within an allelic series)"}, {"measurement": "binding signal", "setting": "VENTX [12]", "value": "7.99 upbm affinity estimate (log intensity, higher = more binding, comparable within an allelic series)"}, {"measurement": "binding signal", "setting": "NKX2-5 [6]", "value": "8.87 upbm affinity estimate (log intensity, higher = more binding, comparable within an allelic series)"}]}
